We go through 29 compounds from PubChem BioAssay AID1851 (National Center for Advancing Translational Sciences (NCATS), 2009).

Out of some 16,000 compounds screened, about 5,700 (36%) were called active. About 24% were inconclusive and are not listed. Calls come from the whole dose curve; as a rule, active = well fitted curve in the direction sought with a large enough effect; inconclusive = small, poorly fitted or top-dose-only effect, or effect the other way; inactive = no such curve, though single readings can be large or run the other way. Some of the results follow.
% is set by controls: 0 for no effect and ±100 for the full control effect.

Cytochrome P450 1A2 (Homo sapiens), sequence (P05177 whole entry, looked up): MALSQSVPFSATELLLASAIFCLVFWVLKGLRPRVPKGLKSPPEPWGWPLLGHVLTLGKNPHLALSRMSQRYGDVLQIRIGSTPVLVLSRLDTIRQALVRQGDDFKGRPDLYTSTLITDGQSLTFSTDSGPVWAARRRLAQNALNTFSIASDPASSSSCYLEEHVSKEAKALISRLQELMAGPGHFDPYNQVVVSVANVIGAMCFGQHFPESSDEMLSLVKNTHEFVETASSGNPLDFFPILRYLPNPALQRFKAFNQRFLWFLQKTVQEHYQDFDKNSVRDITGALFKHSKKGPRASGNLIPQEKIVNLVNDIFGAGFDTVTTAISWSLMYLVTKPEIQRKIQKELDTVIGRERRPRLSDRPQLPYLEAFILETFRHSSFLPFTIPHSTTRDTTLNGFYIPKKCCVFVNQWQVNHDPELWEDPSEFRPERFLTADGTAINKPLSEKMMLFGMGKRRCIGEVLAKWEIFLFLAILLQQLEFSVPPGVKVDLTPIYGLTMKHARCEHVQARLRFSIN

This test addresses Cytochrome P450 1A2 (Homo sapiens) (UniProt P05177). Put plainly: Cytochrome panel assay with activity outcomes. Conditions: recombinant CYP, pro-luciferin dealkylation, luminescence, p450-cyp1a2; series mostly up to 57.1 µM.
Broadly, the AC50 is the concentration at which the activity in the assay is half-maximal. On to `COc1ccc(-n2c(N)c(C(=O)NCc3ccco3)sc2=S)cc1`, for which the concentration at half-maximal activity (AC50) is 11200 nM (active).

As for `COc1ccc(-c2cc(C(=O)Nc3nc4c(C)cccc4s3)c3ccccc3n2)cc1OC`, the AC50 result is “inactive”.

Consider `S=C(CSc1ccccc1)Nc1cccc2ccccc12`, for which the concentration at half-maximal activity (AC50) is 1260 nM (active).

In the case of `Nn1c(SCC(=O)N2CCOCC2)nnc1-c1ccccc1Cl`, the AC50 result is “inactive”.

On to `NC(=NCc1ccc(Cl)c(Cl)c1)NC(=O)c1nc(Cl)c(N)nc1N`, for which the AC50 is 10000 nM (active).

In the case of `O=C(CC1C(=O)N(c2ccc(Cl)cc2)C(=S)N1CCc1ccncc1)Nc1ccc(F)cc1` (centres undefined), the concentration at half-maximal activity (AC50) was 5010 nM (active).

For the compound `Cc1ccccc1C(=N)c1ccccc1Cc1cccc2ccccc12`, the activity, negative = inhibition was -17.6% [at 2.29 µM] (inactive).

Consider `N#CC(c1ccc(Cl)cc1)(c1ncc(C(F)(F)F)cc1Cl)N1CCOCC1` (centres undefined), for which the AC50 result was “inactive”.

Regarding `CN(C)c1ccc(-c2nc(Nc3ccncc3)c3ccccc3n2)cc1`, the AC50 was 501 nM (active).

Take `CCOC(=O)Cc1cc(=O)n2[nH]c(C)c(-c3ccccc3)c2n1`: the AC50 is 12600 nM (active).

In the case of `C[C@@]12CC3CC(N)(C1)C[C@@](C)(C3)C2`, the AC50 entry was “inactive”.

As for `COc1cc(C)nc(N2CCCC(C(=O)Nc3cc(Cl)ccc3OC)C2)n1` (centres undefined), the AC50 is 3550 nM (active).

For `COc1ccc(N2C(=O)CCC(C(=O)Nc3ccccn3)C2c2ccc(OC)c(OC)c2)cc1` (centres undefined), the AC50 entry was “inactive”.

As for `CS(=O)(=O)N1CCC2(CCN(C(c3ccccc3)c3ccccc3)CC2)CC1`, the AC50 result was “inactive”.

Regarding `C/C=C\C1=C(CO)C(=O)C2O[C@]2(CC=C(C)C)C1=O` (some centres undefined), the activity, negative = inhibition was -6.49% [at 11.4 µM] (inactive).

Turning to `COc1ccc(N2CCN(Cc3nc4c(c(=O)[nH]c(=O)n4C)n3CCCc3ccccc3)CC2)cc1`, the AC50 entry is “inactive”.

As for `CN(C)c1ccc(-c2nc(N(C)C)c3ccccc3n2)cc1`, the AC50 was 251 nM (active).

With `CN(C)c1nc(-c2cccnc2)nc2ccccc12`, the AC50 is 126 nM (active).

For `CNc1nc(-c2ccc(N(C)C)cc2)nc2ccccc12`, the half-maximal activity concentration (AC50) is 200 nM (active).

Take `Cn1c(-c2ccccc2)cnc1N`: the concentration at half-maximal activity (AC50) is 17800 nM (active).

For the compound `CN(C)c1nc(-c2ccoc2)nc2ccccc12`, the AC50 was 501 nM (active).

With `COc1ccc(C(=O)NCCCN2CCOCC2)cc1OC`, the AC50 entry is “inactive”.

As for `CCOC(=O)N/N=C1/C[C@@H](O)[C@@H](O)[C@@H]2[C@@H]3C(=O)N(c4cccc(Oc5ccccc5)c4)C(=O)[C@H]3CC[C@H]12`, the activity, negative = inhibition is -3.4% [at 11.4 µM] (inactive).

As to `COc1ccc(-c2c(C)oc3c(CN4CCN(CCO)CC4)c(O)ccc3c2=O)cc1OC`, the AC50 entry was “inactive”.

`CCOC(=O)c1[nH]c2ccc(Cl)cc2c1-c1ccccc1`: the half-maximal activity concentration (AC50) was 398 nM (active).

`Cc1cccc(-c2noc(-c3cc4ccccc4oc3=O)n2)c1`: the AC50 is 3160 nM (active).

`CCCOc1ccc(/C=C/C(=O)Nc2ccc([N+](=O)[O-])cc2C)cc1`: the AC50 entry is “inactive”.

Take `CCNC(=S)N1CCC(NC(=O)C2CCCCC2)CC1`: the AC50 entry is “inactive”.

For the compound `CCCS(=O)(=O)N1CCCC(C(=O)NCCN(C)Cc2ccccc2)C1` (centres undefined), the AC50 result is “inactive”.
